Luciferase inh: inhibitors of firefly (Photinus pyralis) luciferase; purified P. pyralis luciferase, luminescence, biochemical; P08659; AID 1347043; actives 2.5% (n = 76,000); Potency, µM (top dose mostly 115 µM), actives largely listed as inhibitors; note: nearly all actives have a fitted effect of over 65% in size
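Cell-free enzyme assay, 10nM P. pyralis luciferase, luciferin and ATP each at 10uM. Inhibition profiled over a 6-point titration, read as luminescence.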
NPR1 antag: blocks ANP-stimulated signaling of human Npr1 receptor. P16066. HEK293 hNpr1 GloSensor cGMP, ANP-stimulated luminescence. Potency, µM (doses to about 46.3 µM), inactives show at the highest dose activity change, negative = inhibition, most hits filed as inhibitors. actives 1.6% (n = 76,000); calls by dose curve; note: nearly all actives have a fitted effect of over 60% in size
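Compound pre-incubated 30 min at room temperature on GloSensor-loaded HEK293 cells stably carrying hNpr1 and the pGS-40F cGMP biosensor. Stimulation uses hNppA at 0.1 nM final; luminescence is taken at baseline and 20 min post-agonist.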
3T3 cytotox: kills NIH 3T3 cells. actives 4.3% (n = 94,000). Potency, µM (highest dose often 96.7 µM), for the others: at the highest dose activity change, negative = cytotoxicity, actives largely listed as inhibitors. NIH 3T3 viability, CellTiter-Glo ATP luminescence, 48-72 h; note: nearly all actives have a fitted effect of over 55% in size
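Cells were seeded at 400 per well, treated with pin-transferred compound, and kept 48 or 72 hr at 37 °C before CellTiter-Glo addition and luminescence imaging of cellular ATP.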
GPT2 inhibitor: inhibitors of human GPT2 alanine aminotransferase; Q8TD30; Recombinant GPT2, coupled pyruvate oxidase/HRP Amplex Red fluorescence; Potency, µM (top dose mostly 57.7 µM), without a hit: at the highest dose activity change, negative = inhibition, usual class: inhibitors; actives 0.25% (n = 100,000); AID 1671188; note: nearly all actives have a fitted effect of over 60% in size
Target sequence (Q8TD30 whole entry, looked up): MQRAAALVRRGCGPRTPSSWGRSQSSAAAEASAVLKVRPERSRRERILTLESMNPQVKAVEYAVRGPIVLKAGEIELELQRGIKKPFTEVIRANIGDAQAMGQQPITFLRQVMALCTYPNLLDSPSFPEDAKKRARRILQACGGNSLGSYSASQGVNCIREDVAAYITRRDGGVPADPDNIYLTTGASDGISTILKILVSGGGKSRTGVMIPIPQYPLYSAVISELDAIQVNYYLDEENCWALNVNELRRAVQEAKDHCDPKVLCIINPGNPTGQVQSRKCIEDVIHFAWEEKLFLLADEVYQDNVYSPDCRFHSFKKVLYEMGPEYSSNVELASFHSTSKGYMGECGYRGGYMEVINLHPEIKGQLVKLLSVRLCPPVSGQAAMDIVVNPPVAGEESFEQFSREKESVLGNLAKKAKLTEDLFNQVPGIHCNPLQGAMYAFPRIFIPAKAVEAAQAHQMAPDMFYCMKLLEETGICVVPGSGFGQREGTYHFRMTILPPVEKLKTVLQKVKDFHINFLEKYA
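Inhibition is scored from Amplex Red fluorescence generated when pyruvate oxidase and HRP act on pyruvate released by GPT2. Reactions contain 10ng/uL enzyme, 250uM a-KG and 2mM L-alanine and run 30 min at room temperature.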
HEK cytotox: kills HEK 293 cells; HEK 293 viability, ATP luminescence (CellTiter-Glo), 48-72 h; Potency, µM (highest dose often 115 µM), inactives show at the top dose activity change, negative = cytotoxicity, usual class: inhibitors; actives 6.6% (n = 94,000); note: nearly all actives have a fitted effect of over 60% in size
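250 HEK 293 cells/well; compound by pintool; incubated 48 or 72 hr at 37 degree Celsius; CellTiter-Glo added, 10 min RT, luminescence imaged.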
Starred values were filed as active, the others as inactive; i = inactive; ? = inconclusive; . = no result given; [ ] = another dose, or the depositor's remark. A selection: hits, their analogues and other compounds. The true share with any hit is near 10%. Unless noted, calls come from the whole dose curve; as a rule, active = well fitted curve in the direction sought with a large enough effect; inconclusive = small, poorly fitted or top-dose-only effect, or another doubt; inactive = no such curve, though single readings can be large; an effect the other way counts as inactive or inconclusive. % is set by controls: 0 for no effect and ±100 for the full control effect; potency is the fitted concentration of half-maximal effect.

SMILES | Luciferase inh | NPR1 antag | 3T3 cytotox | GPT2 inhibitor | HEK cytotox
FC(F)(F)c1ccc2c(c1)nc1n2[C@@H](CNCc2c[nH]c3ccccc23)COC1 | i | -17%[70.6 µM] | ? | -17%[88.5 µM] | 89µM*
Cc1ccc(-c2ccc(CN)cc2)cc1Cl | . | . | 32µM* | -11%[88.5 µM] | 32µM*
COc1ccc(C(=O)N2C[C@@H]3C[C@H](C2)c2c(NS(=O)(=O)c4ccccc4)ccc(=O)n2C3)cc1 | i | 2% | 2% | i | 1%
O=C(c1ccc(F)c(Cl)c1)N1CCN(c2cc(-c3ccccc3)[nH]n2)CC1 | i | -29% | ? | i | ?
O=C(NCc1ccccc1)C1CCCN1Cc1ccc(-c2cncnc2)cc1 (stereo not drawn) | . | . | -21% | -3% | ?
Cc1cc(Cn2cc3c4c(cccc42)[C@H](CC(C)C)N[C@H](C(=O)NC(C)C)C3)no1 | i | -5%[70.6 µM] | 50µM* | 0%[88.5 µM] | 45µM*
O=c1cc(-c2ccc(O)cc2)oc2cc(O)cc(O)c12 | . | . | . | i | .
COCC1CN(C2CCC2)CC12CCN(C(=O)CCn1cc(C)cn1)CC2 (stereo not drawn) | i | -11% | -5% | i | 2%
O=C(NCc1ccccn1)c1cn2cc(-c3ccccc3)sc2n1 | . | . | ? | 5% | 50µM*
O=C(NCC1CC1)[C@@H]1CCCN1c1nccc(Nc2ccccc2Cl)n1 | . | . | ? | 3% | ?
Oc1ccccc1-c1cc(C2=CCOCC2)c2cncn2c1 | i | -2%[70.6 µM] | 63µM* | -1%[88.5 µM] | 100µM*
CO[C@H]1C=CC=C(C)C(=O)NC2=CC(=O)C(NCCN(C)C)=C(C[C@@H](C)C[C@H](OC)[C@@H](O)[C@@H](C)C=C(C)[C@@H]1OC(N)=O)C2=O | . | . | . | 31µM* | .
O=C(NCCc1ccc(Cl)cc1)c1nc(-c2ccsc2)c2ccccn12 | i | 14% | -20% | 4% | -10%
CN(Cc1cc(C[C@@H]2C[C@H](NC(=O)COc3ccccc3)C2(C)C)no1)c1ccccc1 | i | ? | ? | -9%[88.5 µM] | ?
O=C(NCCn1ccn2nc(-c3ccc(F)cc3)cc2c1=O)c1cccc2[nH]ccc12 | i | -13% | i | 4% | i
COCC(=O)N1CC(C(=O)NCc2cccc(F)c2)CC(c2ccc(F)c(C)c2)C1 (stereo not drawn) | i | 0% | -18% | i | ?
OCCC1CN(Cc2cccn2-c2nccs2)CCN1Cc1ccc(F)c(F)c1 (stereo not drawn) | i | -6% | -24% | ? | ?
Cc1noc(-c2nc(-c3ccc(Br)cc3)no2)n1 | i | -15% | i | i | -9%
Cc1ccc(C(=O)NC2CCN(c3ccc(=O)n(C)n3)CC2)cn1 | i | -1% | -6% | 2% | 4%
c1coc(CN2CC(Oc3ccc(-c4noc(-c5ccncc5)n4)cc3)C2)c1 | 4µM* | 11µM* | ? | i | 18µM*
COc1ccc(CN2CCc3oc(C)c(C(=O)N4CCN(c5ncccn5)CC4)c3C2)cc1 | ? | -13% | ? | i | ?
Cn1cc(-c2cccc(C(F)(F)F)c2)c2nc(CNc3ccccc3)cn2c1=O | i | -18%[70.6 µM] | 25µM* | ? | 50µM*
O=C(NC1CCCN(c2cc(-c3ccc(F)cc3)[nH]n2)C1)c1c[nH]c2ccccc12 (stereo not drawn) | 22µM* | -23% | ? | -4% | ?
Cc1ccc(C)c(Cn2c(-c3ccc(Cl)cc3)nc(C)c(CCO)c2=O)c1 | i | 4% | ? | i | ?
COc1ccc(-c2nc(C3CC3)nc3c2CN([S+](=O)([O-])c2ccccc2)CC3)cc1 | . | . | 18µM* | 3% | 2%
SMILES | Luciferase inh | NPR1 antag | 3T3 cytotox | GPT2 inhibitor | HEK cytotox
COc1ccc(CN(C)CC2CCN(CCc3ccc(F)cc3)CC2)cc1Cn1cccn1 | i | -3% | 40µM* | i | 28µM*
CCN1CCN(C(=O)c2ccc3oc(-c4ccnc(Cl)c4)nc3c2)CC1 | . | . | 3%[138 µM] | -1%[88.5 µM] | -11%[172 µM]
CCCc1cc(C(=O)N2CCCC(Cc3ccccc3F)(C(=O)OCC)C2)n(C)n1 (stereo not drawn) | i | -23% | ? | ? | 18µM*
COc1ccc(C(=O)Nc2ccc([C@H]3OCC(=O)N(Cc4ccc(F)cc4)[C@@H]3CO)cc2)cc1 | 45µM* | -2% | -12% | i | ?
Cn1cc(CN2CCNc3cc(Nc4ccccc4)ncc3C2)cn1 | 28µM* | 1%[70.6 µM] | ? | 3%[88.5 µM] | -60%[172 µM]
O=S(=O)(c1ccc2c(c1)CCC2)N1CCCCC1c1nc(CCOCC2CC2)no1 (stereo not drawn) | i | -12% | 28µM* | i | 40µM*
Cc1oc(C(O)c2cccc(O)c2)nc1C(=O)Nc1ccc(N2CCOCC2)cc1 (stereo not drawn) | 5µM* | ? | ? | -1%[88.5 µM] | ?
COc1cc(OC)cc(C(=O)Nc2ccc3c(c2)CN(Cc2ccc4c(c2)OCO4)C(=O)C(C)O3)c1 (stereo not drawn) | i | -12% | ? | -16% | ?
COc1ccccc1Nc1ccnc(N2CCCC(C(=O)NC3CCCC3)C2)n1 (stereo not drawn) | . | . | 35µM* | i | ?
COCc1ccc2c(c1)c(OC(C)(C)C(=O)Nc1ccccn1)nn2Cc1ccccc1 | i | -4%[70.6 µM] | ? | -11%[88.5 µM] | 63µM*
COc1cc(Cl)c(C)cc1NC(=O)CN1C(=O)NC(c2ccc(Cl)cc2)C2=C1COC2=O (stereo not drawn) | i | -15% | 18µM* | 0% | 16µM*
COc1ccc(NC(=O)c2ccc3c(c2)NC(C)(COCC2CC2)CO3)cn1 (stereo not drawn) | ? | -20%[70.6 µM] | ? | -7%[88.5 µM] | ?
Cc1cnc(C(=O)N2CCCCCCN(C)C(=O)[C@@H]3CCC[C@@H]32)cn1 | i | -4% | -4% | 5% | -11%
CCOc1ccccc1CNC(=O)CN1CC2CC(C1)[C@H]1CCCC(=O)N1C2 (stereo partly drawn) | i | -19% | ? | -8% | ?
COc1ccc(C(=O)Nc2ccc3c(N4CCOCC4)ncnc3c2)c(C)c1 | ? | 0% | 22µM* | 4% | ?
O=C(c1ccccc1)N1CCC2(CC1)CCN(CCc1ccccc1)c1ccccc1O2 | i | -6% | ? | i | 40µM*
CSc1ccc(-c2cccc(CN)c2)cc1 | . | . | 25µM* | 1%[88.5 µM] | ?
O=C(Nc1ccccc1F)N1CC(Oc2ccc(-c3noc(-c4ccccc4)n3)cc2)C1 | ? | 10µM* | -16% | i | ?
C=CCNC(=O)[C@@H]1Cc2cn(CC=C)c3cccc(c23)[C@H](CC(C)C)N1 | i | -2%[70.6 µM] | ? | 2%[88.5 µM] | ?
CCOCCCNC(=O)CCc1cc2cc(C)ccc2[nH]c1=O | i | 0% | i | i | 8%
COc1ccccc1-c1cccc(CN2CCCC(C(=O)NCCc3ccc(F)cc3)C2)c1 (stereo not drawn) | . | . | 32µM* | -1% | ?
